Experimental data: the supplement of paper PMC8387472

Columns and labels:
Test in all cases: fraction of edited reads among all mapped reads; higher = more Cas9 editing
Conditions in all cases: mESC; 2uM; 72 h treatment, harvest day 5
[1] = compound: Cc1cc(C)nc(SCC(=O)Nc2ncc(Cc3cccc4ccccc34)s2)n1
[2] = compound: Cc1ccc(C(=O)NCCCCCC(=O)Nc2ccccc2N)cc1
[3] = compound: Cc1cccc(CC(=O)N2CCc3c2ccc(-c2cn(C)c4ncnc(N)c24)c3F)n1
[4] = compound: NC(=O)c1ccc2nc(-c3ccc(Oc4ccc(Cl)cc4)cc3)[nH]c2c1 [Chk 2 inhibitor II (BML-277)]
Tucidinostat (Chidamide) = compound: Nc1cc(F)ccc1NC(=O)c1ccc(CNC(=O)/C=C/c2cccnc2)cc1 [Tucidinostat (Chidamide)]
Pemetrexed = compound: Nc1nc2[nH]cc(CCc3ccc(C(=O)N[C@@H](CCC(=O)O)C(=O)O)cc3)c2c(=O)[nH]1 [Pemetrexed]
[5] = compound: Nc1ncnc2c1c(-c1cnc3[nH]ccc3c1)nn2C1CCCC1
[6] = compound: O=C(c1cccc(Cl)c1F)N1CCN(Cc2cccc(Nc3nccs3)n2)CC1
Kenpaullone = compound: O=C1Cc2c([nH]c3ccc(Br)cc23)-c2ccccc2N1 [Kenpaullone]
Genistein = compound: O=c1c(-c2ccc(O)cc2)coc2cc(O)cc(O)c12 [Genistein]

Target	fraction of edited reads among all mapped reads [1]	fraction of edited reads among all mapped reads [2]	fraction of edited reads among all mapped reads [3]	fraction of edited reads among all mapped reads [4]	fraction of edited reads among all mapped reads (Tucidinostat (Chidamide))	fraction of edited reads among all mapped reads (Pemetrexed)	fraction of edited reads among all mapped reads [5]	fraction of edited reads among all mapped reads [6]	fraction of edited reads among all mapped reads (Kenpaullone)	fraction of edited reads among all mapped reads (Genistein)
38.0 (DMSO control at this site: 1-bp insertion 0.063, MH deletion 0.487, edited 0.17) GGGCTGGGTGCTAAAATGAGGAGCTCCAAGAAGACTGAGGTGAACCTGGAGGCCCCTGAGC	0.27	0.178	0.197	0.187	0.181	0.167	0.146	0.128	0.316	0.198
32.0 (DMSO control at this site: 1-bp insertion 0.03, MH deletion 0.85, edited 0.898) AGAAGTCCAGGATCAGGGGGACTGGGGTCGGGAGGGTGGGGCAGGAAGGAAGCCAGAATCA	0.946	0.904	0.925	0.917	0.9	0.87	0.891	0.849	0.951	0.923
4.0 (DMSO control at this site: 1-bp insertion 0.146, MH deletion 0.523, edited 0.125) ACGCCTTAGTGCACGAGTGACGGGATAATGTGGTCTCAGGTAATTGATAGGCTTCCAACTT	0.237	0.155	0.209	0.166	0.13	0.16	0.15	0.0959	0.306	0.175
26.0 (DMSO control at this site: 1-bp insertion 0.518, MH deletion 0.262, edited 0.026) AGGGCGCGCCCCACGCACTCTGCGGCAAGTCCCTCTGCGGCAAGTCCTCGGCCCGGAAGAC	0.0413	0.0319	0.0384	0.0384	0.0295	0.0225	0.0266	0.0221	0.0413	0.0338
46.0 TTAAGAGCAATGTTCACGCAACTTGAAATTATATCTGTGGTCTTCAAATTGTCTTTTGTCA		0.1			0.0602	0.136	0.105			0.116
23.0 AGAACAAAGCGCTCATATAACGATATGGGGGGTTATGGGGGGTTGAATTGCTTCAGCACGA								0.94		
20.0 (DMSO control at this site: 1-bp insertion 0.349, MH deletion 0.138, edited 0.084) TACAGGTGTAGACTGGTTACGTGGCTGCGGAATTGACTGGTTACGTGGCTGCGGAATTTTG	0.152	0.0728	0.111	0.106	0.0826	0.0835	0.117	0.0574	0.232	0.125
25.0 (DMSO control at this site: 1-bp insertion 0.017, MH deletion 0.774, edited 0.143) GGGCCTGAATGGTGTGGACATCTACTCGCTGGTGAGCTGGTGACTGAAAACATTCAGTGGC	0.278	0.159	0.228	0.194	0.14	0.16	0.15	0.109	0.31	0.203
41.0 (DMSO control at this site: 1-bp insertion 0.022, MH deletion 0.754, edited 0.115) AAAGAGACAGCAGGTATGAATCCATCTTCCTGACCCTTGGGACCAGCCGGGGCAGTGAAGC	0.227	0.138	0.172	0.157	0.121	0.12	0.113	0.0798	0.25	0.169
22.0 (DMSO control at this site: 1-bp insertion 0.573, MH deletion 0.229, edited 0.045) CTGATGGTTGAAGGATTTAGCCGGGGTCCTAGACGCCGGGGTCCTAGACGAAAGGGCCACG	0.0884	0.0476	0.0695	0.0586	0.0454	0.056		0.0278	0.117	0.0556
43.0 (DMSO control at this site: 1-bp insertion 0.134, MH deletion 0.714, edited 0.104) AGTTTAACTTACTCCGGCCAAAAAAGAACTGCACCTCTGGAGCGGGTTAGTGGTGGTGGTA	0.219	0.137	0.172	0.155	0.116	0.093	0.126	0.0909	0.271	0.179
30.0 (DMSO control at this site: 1-bp insertion 0.074, MH deletion 0.67, edited 0.142) GAGCTGGCATGAGTATTTGTGCCACATGGCTCCCACATGGCTCCACATGCAAGTTTGAAAC	0.226	0.147	0.212	0.179	0.129	0.148	0.143	0.112	0.286	0.191
2.0 (DMSO control at this site: 1-bp insertion 0.364, MH deletion 0.356, edited 0.125) GGTGCCCCCGAGACCTACGCGAACCGAAATCGATGTCCGGTGCGCAAGCAGGGCTGGCGTC	0.231	0.128	0.18	0.147	0.115	0.129	0.137	0.102	0.286	0.169
